Sampled rows, rich in hits. Any-hit rate of the full collection: about 6.6%.
PTAP TSG101 blk: blocks PTAP/TSG101 interaction to inhibit HIV-1 budding; 340,000 tested, under 10 active; Potency, µM (titrated, usually from 115 µM), for inactives: top-dose activity change, negative = inhibition, usual class: inhibitors; Fluorescence polarization, FITC-PTAP peptide / Tsg101 binding; active means well fitted inhibition curve with a large enough effect in the main read-out, with a control signal flat, not every such curve was filed as active; inconclusive means small, poorly fitted or top-dose-only effect, or effect the other way, or a change in a side signal; inactive means no such curve, though single readings can be large or run the other way; further: % of control where 0% means no effect
Target sequence (Q99816 whole entry, looked up): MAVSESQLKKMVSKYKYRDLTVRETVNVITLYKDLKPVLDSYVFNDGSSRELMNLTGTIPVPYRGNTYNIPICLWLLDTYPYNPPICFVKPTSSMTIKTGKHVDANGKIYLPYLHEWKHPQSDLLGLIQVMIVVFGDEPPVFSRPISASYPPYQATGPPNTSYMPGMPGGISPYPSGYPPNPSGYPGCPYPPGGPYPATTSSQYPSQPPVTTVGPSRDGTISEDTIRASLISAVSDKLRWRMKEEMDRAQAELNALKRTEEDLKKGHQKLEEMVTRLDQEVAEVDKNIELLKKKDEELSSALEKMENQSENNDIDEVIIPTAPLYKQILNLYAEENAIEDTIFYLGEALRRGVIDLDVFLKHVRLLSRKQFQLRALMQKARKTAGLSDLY
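Fluorescence polarization binding of Tsg101 binding domain (10 uM final) to FITC-labeled PTAP peptide (50 nM final) in HEPES pH 7.5 buffer with NaCl, Tween 20, EDTA, TCEP. Compounds added before peptide; binding 20 min at RT.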
KB-V1 MDR tox: KB-V1 MDR subline cytotoxicity | KB-V1 MDR cells viability, CellTiter-Glo, 72 h | Potency, µM (top dose mostly 46.1 µM), most hits filed as cytotoxic | 400,000 tested, 3.4% active; further: on the % scale 0 is the no-effect control and ±100 the full control effect; nearly all actives have a fitted effect of over 60% in size
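In this primary screen, KB-V1 cells overexpressing P-gp are incubated with library compounds (lowest to highest concentration) for 72 h at 37 degrees C before a luminescent ATP viability read.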
KB-3-1 cytotox: kills parental KB-3-1 adenocarcinoma cells. AID 1347075. Potency, µM (series often up to 46.1 µM), usual class: cytotoxic. KB-3-1 viability, CellTiter-Glo ATP luminescence, 72 h. 400,000 tested, 1.4% active; further: on the % scale 0 is the no-effect control and ±100 the full control effect; nearly all actives have a fitted effect of over 60% in size
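Viability of parental KB-3-1 cells, measured by CellTiter-Glo luminescence, followed a 72 h incubation at 37 °C with pinned compounds in phenol-red-free DMEM containing 10% FBS.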
SW480 rerep: DNA re-replication induction in SW480 cells | Potency, µM (titrated, usually from 46.1 µM), for inactives: top-dose re-replication activation, most hits filed as activators | 340,000 tested, 1.8% active | SW480 DNA re-replication, Hoechst DNA content imaging, 48 h; further: % of control where 0% means no effect; nearly all actives have a fitted effect of over 55% in size
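DNA re-replication was detected as more nuclei of elevated Hoechst intensity after 48 hr exposure to compound (23 nL pinned per well of 250 cells).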
RGS4 inh: inhibitors of human regulator of G protein signaling 4 | 390,000 tested, 0.039% active | Potency, µM (series often up to 114 µM), for the others: top-dose activity change, negative = inhibition, most hits filed as inhibitors | Transcreener GDP fluorescence polarization, RGS4-accelerated GTP hydrolysis; further: on the % scale 0 is the no-effect control and ±100 the full control effect; nearly all actives have a fitted effect of over 75% in size
Target sequence (P49798 whole entry, looked up): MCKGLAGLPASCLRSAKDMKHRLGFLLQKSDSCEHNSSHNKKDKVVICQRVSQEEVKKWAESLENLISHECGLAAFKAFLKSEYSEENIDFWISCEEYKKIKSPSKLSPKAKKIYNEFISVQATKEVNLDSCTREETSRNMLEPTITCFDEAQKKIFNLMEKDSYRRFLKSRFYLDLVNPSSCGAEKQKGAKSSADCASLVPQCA
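MLSMR compounds (23 nl, pin-transferred) preincubated 10 min at room temperature with a 500nM (2x) first reagent, then RGS4 at 900nM (2x) plus Transcreener GDP mix added; fluorescence polarization (620/688 nm) read before and after 90 min at 30 °C.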
MCF10A rereplic: induces DNA re-replication in MCF 10a normal breast cells | MCF 10A DNA re-replication, Hoechst nuclear intensity, 48 h | Potency, µM (top dose mostly 46.1 µM), without a hit: at the highest dose activity, positive = re-replication, usual class: activators | 350,000 tested, 2.9% active | AID 624296; further: % of control where 0% means no effect; nearly all actives have a fitted effect of over 50% in size
Active calls of the source: *; i = inactive; ? = inconclusive; . = no result given; [ ] = another dose, or the depositor's remark. Unless noted, the call rests on the fitted dose curve; in most records, active means well fitted curve in the direction sought with a large enough effect; inconclusive means small, poorly fitted or top-dose-only effect, or another doubt; inactive means no such curve, though single readings can be large; an effect the other way counts as inactive or inconclusive. Potency means the concentration at half of the fitted maximal effect.

SMILES | PTAP TSG101 blk | KB-V1 MDR tox | KB-3-1 cytotox | SW480 rerep | RGS4 inh | MCF10A rereplic
COc1ccc2nc(C)cc(SCC(=O)N/N=C/c3cccc4ccccc34)c2c1 | -1% | 5.8µM* | ? | 4.6µM* | -18% | 3.7µM*
Nc1nc2ccccc2n1/N=C/c1ccc(-c2ccccc2)o1 | -2% | 21µM* | ? | ? | -17% | ?
O=C(Cn1c(CO)nc2ccccc21)NCc1ccc2c(c1)OCO2 | -2% | i | i | -11% | -4% | -10%
Cc1sc2nc(-c3ccncc3)[nH]c(=O)c2c1-c1ccccc1 | . | . | . | 0% | . | 0%
Cc1cc(C)c(C)c(C(=O)CSc2nnc(-c3ccc4[nH]c(C)c(C)c4c3)o2)c1C | -1% | ? | i | ? | -5% | 13µM*
CCn1cc2nc(SCc3cccc(C(F)(F)F)c3)n(Cc3ccc(OC)cc3)c(=O)c2n1 | . | 18µM* | i | . | -22% | .
O=C(COc1cccc2ccccc12)N/N=C/c1ccccc1OCc1ccc(C(=O)O)cc1 | 1% | i | i | 3% | 15% | ?
COc1ccccc1/C=C/c1nc(C#N)c(NCc2ccccc2)o1 | . | . | . | . | 15% | .
CCN(c1cc(C)cc(C)c1)S(=O)(=O)c1nnc(NC(=O)c2cccc(F)c2)s1 | . | . | . | . | -14% | .
COc1ccc(C(=O)CSc2nc(=O)n(Cc3cccnc3)c3c2CCC3)cc1 | -1% | 15µM* | i | 4% | -45% | 5%
Cc1[nH]c2c(C)cccc2c1CCNS(=O)(=O)c1cccc([N+](=O)[O-])c1 | -1% | 23µM* | ? | -5% | 10% | -7%
COc1ccc(-c2cc(-c3ccc(C)cc3)n[nH]2)c(O)c1 | 3% | i | i | ? | 21% | 26%
COc1ccc(C(=O)/C(C#N)=N/Nc2cccc([N+](=O)[O-])c2)cc1 | -3% | 5.8µM* | ? | ? | 16%[56.9 µM] | ?
COC(=O)c1[nH]c2ccc(F)cc2c1NS(=O)(=O)c1ccc(F)c(C)c1 | 0% | 16µM* | ? | -107% | 2% | ?
Cc1ccc(-n2nc3c4c(cccc4c2=O)-c2ccccc2-3)cc1 | 0% | 8.2µM* | ? | 1% | ? | ?
COC(=O)c1ccc2nc(C)cc(Nc3cccc(Cl)c3C)c2c1 | . | i | i | . | -14% | .
CCOc1ccc(NC(=S)c2ccncc2)cc1 | -1% | 21µM* | 23µM* | -124% | -44% | -74%
FC(F)(F)c1nc(N2CCCC2)ncc1-c1nnnn1-c1ccc(Cl)cc1 | -4% | 15µM* | ? | 8% | -40% | ?
COc1cc(C(=O)Nc2c(C(=O)Nc3ccccc3F)oc3ccccc23)cc(OC)c1OC | . | i | i | . | 8% | .
Clc1ccc(-c2nnc3n2-c2ccccc2SC3)cc1 | -9% | i | i | ? | -21% | 3%
O=C(CN1CCc2ccccc2C1)Nc1cc(S(=O)(=O)N2CCOCC2)ccc1N1CCCC1 | -1% | 4.1µM* | i | 2% | -5% | 10%
O=C(CNC(=O)c1ccccc1)NCC(=O)OCC(=O)c1ccc2ccccc2c1 | . | i | ? | . | 2% | .
COc1ccc(NC(=O)CN(C)C(=O)/C=C/c2ccc(S(=O)(=O)N3CCCCCC3)cc2)cc1 | -3% | 21µM* | ? | 13% | 7% | ?
NC(=O)COC(=O)c1cc(=O)[nH]c2ccccc12 | -7% | i | i | -5% | 3%[11.4 µM] | 1%
COc1ccc(NC(=O)CC2C(=O)N(C)C(=S)N2CCc2ccccc2)cc1 (configuration not stated) | 0% | 10µM* | ? | ? | 12% | ?
SMILES | PTAP TSG101 blk | KB-V1 MDR tox | KB-3-1 cytotox | SW480 rerep | RGS4 inh | MCF10A rereplic
Cc1ccc2c(c1)N(C(=O)N1CCC(C(=O)NCCC3=CCCCC3)CC1)CC(C)O2 (configuration not stated) | . | i | i | . | 6% | .
Cc1ccc(-n2nc(C)c3c(C)c(CCC(=O)Nc4ccc(CN5CCCC5)cc4)c(C)nc32)cc1 | -9% | i | i | ? | 6% | 26µM*
O=C(Nc1cccc(F)c1)c1ccc(S(=O)(=O)NCC2CCCO2)cc1 (configuration not stated) | -2% | 16µM* | i | 20% | 8% | 5%
O=C(C[N+]12CN3CN(CN(C3)C1)C2)c1ccc(I)cc1 | . | i | i | . | . | .
CCc1nn2c(=O)cc(COC(=O)c3cccs3)nc2s1 | . | . | . | . | -11% | .
Cc1ccc(S(=O)(=O)N(Cc2ccccc2)c2ccccc2C(=O)N2CCCCC2)cc1 | -3% | ? | i | 18µM* | -1% | ?
O=C(O)CSc1c[nH]c2ccccc12 | -9% | i | i | -17% | -36% | -2%
CCCN(CC(=O)Nc1cc(C)on1)CC(=O)Nc1ccc(F)c(F)c1F | -2% | 4.6µM* | i | 0% | 21% | 4%
COc1cccc(-c2nc3c(C#N)c[nH]n3c2NC2CCCCC2)c1 | . | i | i | . | -11% | .
CCOC(=O)C1CCCN(C(=O)c2sc3nc(-c4ccc(F)cc4)cn3c2C)C1 (configuration not stated) | -2% | ? | i | -9% | 5% | 10%
COc1ccc(C(=O)C(=O)c2ccc(OCCO)cc2)cc1 | -4% | i | i | -10% | 4% | -4%
CCCN1CCN(C(=S)Nc2ccc3nc(N4CCN(CC)CC4)cc(C)c3c2)CC1 | -3% | i | i | ? | -49% | 18µM*
COc1ccc([C@@H]2C[C@H]3CN(Cc4ccccc4OC)C(=O)[C@]34CCCN24)cc1C | 0% | i | i | 19% | 4% | -1%
O=C(NCCCn1ccnc1)c1nn2c(C(F)(F)F)cc(-c3ccccc3)nc2c1Cl | 1% | i | i | 6.5µM* | 7% | -1%
Cc1ccccc1CSc1cn(CC(=O)N2CCCCCC2)c2ccccc12 | . | . | . | . | -5% | .
[O-]/C(=C(\C(=S)Nc1cccc2ccccc12)[n+]1ccccc1)c1ccc(Cl)s1 | -2% | i | i | -1% | -24% | ?
COc1ccc(-c2cnc3c(NC=O)cc(-c4ccccc4)cn23)cc1OC | . | 1.6µM* | 1.2µM* | . | . | .
COc1ccc(-[n+]2c(C)cc(/C=C3\Sc4ccccc4N3C)cc2C)cc1 | 15% | ? | ? | 18µM* | -37% | ?
O=C(Nc1ccc2c(c1)OCO2)c1ccc(S(=O)(=O)NCC2CCCO2)cc1 (configuration not stated) | 1% | i | i | -5% | -8% | -1%
COc1ccc(NC(=O)Cn2c(=O)n(-c3cccc(C(F)(F)F)c3)c(=O)c3sccc32)cc1 | . | . | . | . | -3% | .

High-throughput results from PubChem.
